Most compounds without a hit are left out; they make up all but 4.2% or so of the library.
ClpP mod: qHTS Assay for Activators of ClpP | ATP-dependent Clp protease proteolytic subunit (Bacillus subtilis (strain 168)), P80244 | purified B. subtilis ClpP, FRET peptide cleavage, 20 min | Potency, µM (top dose mostly 57.5 µM), inactives show at the top dose activity change, negative = active | 1.9% of 340,000 active | AID 651965, 2013; active = well fitted falling curve with a large enough effect; inconclusive = small, poorly fitted or top-dose-only effect; inactive = no such curve, though single readings can be large or run the other way; also: potency is read from the fitted curve at half-maximal effect; the source files actives as falling curves though it sought activators and does not explain the sign; nearly all actives have a fitted effect of over 65% in size
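FRET quenching reversal measured ClpP activation: 10 microg/mL B. subtilis ClpP at pH 8 with the FRET-FV decapeptide, read at 430 nm after 320 nm excitation. The 20-min minus 0-min signal was scaled between DMSO/no-enzyme wells and ADEP (5.8 microM final).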
uPA surface inh: cell surface uPA generation inhibition; cell surface uPA generation assay, qHTS; Potency, µM (highest dose often 38.3 µM), without a hit: top-dose activity change, negative = inhibition, most hits filed as inhibitors; 0.31% of 330,000 active; active = well fitted inhibition curve with a large enough effect; inconclusive = small, poorly fitted or top-dose-only effect; inactive = no such curve, though single readings can be large or run the other way; tested in mouse RAW 264.7 cells; also: potency is read from the fitted curve at half-maximal effect; % is scaled to controls: 0 for no effect and ±100 for the full control effect; nearly all actives have a fitted effect of over 55% in size
Sfp PPTase inh: blocks B. subtilis Sfp PPTase activity. 3.5% of 310,000 active. Potency, µM, for the others: largest response in the series, negative = inhibition, actives largely listed as inhibitors. Biochemical Sfp PPTase activity, qHTS. Q9F4F7;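 also: the enzyme is Sfp with the accession as filed and its product quenches rhodamine fluorescence; potency is read from the fitted curve at half-maximal effect; 0% = enzyme reaction without inhibitor and -100% = no enzyme wells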
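Compounds were incubated with enzyme (final 15 nM) for 15 min at room temperature before substrate addition started the reaction. Fluorescence at 525 nm excitation, 598 nm emission was recorded immediately and after 30 minutes.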
TCR activator: activates T cell receptor signaling | primary human leukocytes, anti-CD3, IL-2 HTRF, 48 h | Potency, µM (series often up to 9.22 µM), for the others: top-dose activation of IL-2 secretion, usual class: activators | 330,000 tested, under 10 active; also: % of control where 0% means no effect
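TCR engagement came from a-CD3 beads alone, with compounds added to primary human leukocytes for 48 hr. Secreted IL-2 bridged europium cryptate- and d2-labelled anti-IL-2 antibodies, giving FRET emission at 665nm after 320nm excitation.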
* = called active by the depositor; u = inconclusive; x = no result shown; [ ] = dose if it differs, or a comment. Unless noted, calls follow the shape of the dose curve; as a rule, active = well fitted curve in the direction sought with a large enough effect; inconclusive = small, poorly fitted or top-dose-only effect, or another doubt; inactive = no such curve, though single readings can be large; an effect the other way counts as inactive or inconclusive.

SMILES | ClpP mod | uPA surface inh | Sfp PPTase inh | TCR activator
O=C(CCn1c(=O)sc2ccccc21)NC1CCCCC1 | 0% | 1% | 6% | 7%
COCCCn1c(O)c(/C=C2\N=C(C#N)C(=Nc3ccc(C)cc3)O2)sc1=S | x | -8% | 13µM* | 3%
O=C(NCc1ccco1)c1nc2nc(-c3cccs3)cc(C(F)(F)F)n2n1 | u | -9% | -29% | x
Cc1ccn(C(=O)c2cc3c(C)nn(-c4ccccc4)c3s2)n1 | 3.5µM* | -2% | -1% | -13%
O=C(COc1ccccc1[N+](=O)[O-])Nc1ccccc1N1CCCC1 | x | 1% | 20µM* | 0%
Cc1cc(Cl)ccc1NC(=O)CCS(=O)(=O)c1cc2c(cc1C)NC(=O)CO2 | 2% | x | x | x
Cn1cc(C(=O)c2ccccc2)cc1-c1nc2ccccc2n1C | -7% | 4% | -3% | 2%
CN1C(=O)C(Cc2cnc[nH]2)NC1=S (stereo not given) | 0% | 11% | 79µM* | 1%
Brc1ccc(-c2nn3c(-c4ccco4)nnc3s2)o1 | -2% | x | 20µM* | 18%
CSc1nnc(-c2sc3cc(C(F)(F)F)cnc3c2-c2ccccn2)n1C | 28µM* | -6% | 1% | 8%
CC1=CC(C)(C)NC(=S)N1c1cccc2cc(S(=O)(=O)O)ccc12 | -22% | -5% | 20µM* | 2%
O=C(NC(=S)Nc1ccc(Cl)cc1)c1cncc(Br)c1 | x | 1% | x | 2%
Cc1nc2nc(NCc3cccs3)nn2c(C)c1Cl | 13µM* | x | 5% | -9%
COc1ccc(-c2cc(-c3nc4ccccn4c3NCc3ccccc3)ccc2OC)cc1 | 3% | 5.6µM* | x | 7%
Cc1ccc(NC(=O)c2cnc(N3CCCCC3)c3ccccc23)cc1Cl | 32µM* | x | x | x
Cc1c(C(=O)N2CCC[C@H]2CO)oc2c(F)cccc12 | -9% | -5% | 3% | -7%
O=C(Nc1ccccc1O)c1ccc(NC(=O)C2CC2)cc1 | 0% | -6% | 2% | 3%
CCc1nnc2c(NCc3ccccc3OC)nc3ccccc3n12 | -6% | x | x | x
Cc1ccc(-n2nnnc2CNC(=O)c2ccccc2)cc1C | 2% | x | x | x
COc1ccc(NC(=O)CC2Sc3ncnn3C2=O)cc1 (stereo not given) | 0% | -29% | 45µM* | -4%[46.1 µM]
O=C(c1cccn2c(=O)c3ccc(Cl)cc3nc12)N1CCN(Cc2ccc3c(c2)OCO3)CC1 | 22µM* | x | 4% | -4%
Cc1nn(CC(=O)NC2C(=O)N3C(C(=O)O)=C(CSc4nnnn4C)CSC23)cc1Br (stereo not given) | x | 8% | u | 0%
Fc1ccc(-n2c(-c3ccco3)n[nH]c2=S)cc1 | u | 1% | 79µM* | -1%
CCOC(=O)c1c(C)[nH]c(C(=O)CN2CCN(CC)CC2)c1C | 2% | 1% | 79µM* | -1%
CCOC(=O)c1ccc(NC(=O)CC2SC(=NC)N(C)C2=O)cc1 (stereo not given) | -3% | 9% | 1% | -5%
SMILES | ClpP mod | uPA surface inh | Sfp PPTase inh | TCR activator
Cc1cnc(CNc2ncncc2-c2ccc(C(=O)N(C)C)cc2)cn1 | x | x | -6% | x
CCOC(=O)N1CCN(Cc2c(O)ccc3ccccc23)CC1 | x | 3% | -5% | 0%
CCN(CC)CC(=O)Nc1ccccc1SCC(=O)Nc1ccsc1C(=O)OC | -1% | x | -26% | -6%
O=C(Nc1ccc2nc(SCC(=O)N3CCCC3)sc2c1)c1cccc(F)c1 | 6% | x | x | x
COc1ccc(NC(=O)Nc2cccs2)cc1Cl | 1% | -29% | 45µM* | 11%
COc1ccc(NC(=O)Nc2sc3nc4n(c(=O)c3c2C)CCC(C)CC4)cc1OC (stereo not given) | 68% | x | x | x
